Measured values reported in the supplement of paper PMC11417369.
Whole data set: some 25,000 sequences, median “ln(normalized median fluorescence intensity)” near 6.7, cut for the highest 2% near 10. What follows is part of a selection rich in the highest values, with near analogues and random picks from the rest.

Each sequence was assayed on PfHDP1 homeodomain (GST-tagged) (assay: gcPBM binding intensity (ln(normalized median fluorescence intensity)); higher = stronger DNA binding).
How it was run: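 Using an Agilent 4 × 180k array, primer-extended double-stranded 36-bp intergenic genomic probes and negative controls were exposed for 1 h to GST-fused P. falciparum DNA-binding domains expressed in E. coli. Binding was carried out in 1× PBS with 1% milk, 0.2 mg/ml BSA, 0.5% salmon testes DNA and 0.03% Triton X-100, and protein was detected with Alexa488 anti-GST antibody and a 488 nm scan. Binding intensity is the highest Masliner-normalised natural-log median intensity across replicate spots of either probe orientation.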

Row | Sequence | gcPBM binding intensity (ln)
1 | TATTTATAGATATATACACACATATACATATTGTTT [CACACA_site7611] | 6.63
2 | TAAATGCACATATACACACACCCAATTTTAAGTTTT [CACACA_site7428] | 11.1
3 | GCTAAACAATAGTTTGCACACAATTTAAATATATAT [CACACA_site193] | 10.3
4 | TATAATATTCCTTTTTAACACACATATGAACAAATA [CACACA_site7932] | 6.77
5 | CATATGTATATGACTACACACAAGGGTGTACCTATA [CACACA_site6670] | 6.34
6 | TTATTTTATTTTTGTGCACACTGATAAATTGAAAAG [CACACA_site2949] | 11.2
7 | AGTACATTATAGAATACACACCTATATATATATATA [CACACA_site4447] | 9.29
8 | TTTGTTTTTTTGAGAGTGCAATATATATAAAAAGGG [GTGCAC_site9691] | 9.35
9 | ATATATATATATGTACACATATATGTGTTTGTTTTT [GTGCAC_negctrl_site5] | 8.99
10 | TCAAAAGAATAATTGGTGCAAATTATATAATATAAT [GTGCAC_site9804] | 10.5
11 | TATATATATAATATTGCACACAAAATTAAAAGTAAA [CACACA_site7889] | 9.61
12 | CATGAATATTTTAATGTGCACATTTATCATTATATG | 10.6
13 | TTTTATTCCTTCTTTGCACACGTTTAAAAATATATA [CACACA_site2899] | 10.3
14 | TATGGTTTTAAAAAATGTACGCAAGTGCGTTAATTT [XGTACX_site3945] | 7.62
15 | ATATATATATAATAAGTGCAAAAAAAAGAAAAAAAT | 9.3
16 | AAAAGAAAAAAAAAAAAAAAAAAAATTAAAATATAA [CACACA_negctrl_site17] | 5.65
17 | CCTCATCCACTATGCACACAAAAAAGAAATACACTA [CACACA_site3422] | 9.52
18 | CACACCATATAATATATATATATGTATATATTTATA [CACACA_negctrl_site397] | 6.58
19 | CCTTATACGATATTATGTACGCATATGTGCATTTTT [XGTACX_site1570] | 10.9
20 | ATGAATCCTTAATATGAACACACAAATATATTACAC [CACACA_site7943] | 6.7
21 | AAATACTGTAAAAAAGCATGCCACTAATAATAATTA [TGCATGCA_site759] | 6.33
22 | AATAAATAAAAAATTACACACATATTTATAAATATA [CACACA_site7584] | 6.4
23 | ATTTGTATATACATATGTACACATGTAGGCTCATAA [XGTACX_site1709] | 6.92

Row | Sequence | gcPBM binding intensity (ln)
24 | AATATATATATATGTGCACACATATATAATATGTAT [CACACA_site716] | 9.79
25 | GTAGACATTATAATGGTGCAAAAAAATTAACAAAAA [GTGCAC_site9891] | 10.6
26 | TAACTTCAAAAATCTTGTACATAAATATATAAAACA [XGTACX_site8574] | 6.29
27 | TAATAAATCAAATGCACACACACAAAAAAAAAAAAA [CACACA_site161] | 10
28 | AAAATTAAAATAGTAATACACACTTCATAGGAAATG [CACACA_site1762] | 6.02
29 | ATGTGCACATATAAAAGTACACGCACATATATATAT [XGTACX_site1238] | 11
30 | CATATACTTCTGTGCACACGAATATTTTTCTTCTTC [CACACA_site1407] | 11.2
31 | CTTGTCATTGGGCACACACACATGTATAGGTTATTA [CACACA_site3058] | 6.49
32 | TATTTTATCATTTGCACACGCACACCCACATAAAAA [CACACA_site354] | 10.5
33 | ATTTTTTAAAAAGTAACACACACTCTTATAAATAAC [CACACA_site7668] | 6.7
34 | TATAAATTATAAATTGCACACATATTTTTATATTTA [CACACA_site8974] | 10.1
35 | ATATTAAGTTTTATTACACACTCTCAATTTTTATTT [CACACA_site4206] | 6.63
36 | TTATTTAAATATTGATGTACTCTCCTTATTATAATA [XGTACX_site1240] | 6.76
37 | TTTTTTTTTTTTTATACACACATTAAAATAAAAAAG [CACACA_site3946] | 6.74
38 | ATAAATTTATATACTTGTACATATATATATTACATA [XGTACX_site6697] | 6.7
39 | ATAATAATAATAAAAAGTACATTTAATTATATAGAA [XGTACX_site7742] | 6.51
40 | TGAACATATTAAAATTGTACATATGCACAATATGTA [XGTACX_site6801] | 9.28
41 | AGTAAATAACACAAATATGAATGAAAAAAAAAATAT [GTGCAC_negctrl_site235] | 6.82
42 | TGTATTAAAAATTTGGTGCAACTTTTACATAATAAT | 10.8
43 | TGTATGTATTAATGCGCACACAAAAAATAACAATAT [CACACA_site1848] | 7.88
44 | TCTTTCTTATTTTAATGATATTTATTCATTCCAGTT [CACACA_negctrl_site1679] | 6.52
45 | GTTGTTATATAAAATTGTACATAAAAAACAAAATAT [XGTACX_site5313] | 6.8
46 | TTTTGAAGTAATACATGTACTTAAATTACTAAAAAA [XGTACX_site1955] | 6.04

Row | Sequence | gcPBM binding intensity (ln)
47 | TTATATGTTTTGTGTACACAATTTATTAAATTAATA [CACACA_site5645] | 8.03
48 | AAATAAAAATTAAAAAAATAGAAACGAATTGAATGC [TGCATGCA_negctrl_site365] | 6.69
49 | ATATCTTATAATACGGTGCACTTGACATGAACAACT [GTGCAC_site9987] | 10.3
50 | CTTTGTAGTATATTAACACACAACTGTTTATAATAT [CACACA_site6038] | 6.53
51 | TGCCCTAACCATACTACACACACTGCTCAAAATAGT [CACACA_site2219] | 7.09
52 | TATTGCACAAAATAATTTTATTATACTTTATGTTAG [TGCATGCA_negctrl_site574] | 10.8
53 | GAAAAAAGGAAATAAAGAAAAAAAAAAATGAAATAT [XGTACX_negctrl_site318] | 6.22
54 | CATCAATGCTAATTATGTACTTACATAAATAACCCT [XGTACX_site968] | 6.52
55 | AATATATATGGACATGCATGGACATAATAATCTATT [TGCATGCA_site838] | 6.47
56 | TTGCAAATATATGGTTGTACTCAAAAAAAAAAAAAA [XGTACX_site6975] | 6.47
57 | CTAAATTGTTAATAGAGTACATTTGTATAATATAAG [XGTACX_site594] | 6.44
58 | TTAATATAACTTTTTGCACACTTAATTTTTTTTTTT [CACACA_site3364] | 10.2
59 | ATGCATCATTTATTTGCACACCTATTATATACTTTT [CACACA_site2097] | 10.1
60 | TGTGTATTTATAAATACACACCAAATGTTAATATAT [CACACA_site6904] | 6.9
61 | TATGTGTATAATAAAAGTACATATATTATTATATAA [XGTACX_site8556] | 6.35
62 | CGTAAATTTTTTAAAAGTACAAAAAGATACGAGAAA [XGTACX_site8722] | 6.46
63 | CAGAATAATTTTATCGGTACACACTGTATGCATAAT [XGTACX_site736] | 6.88
64 | TTGAACCTGATAAATACACACAATATAGATTTTTTT [CACACA_site7091] | 6.48
65 | ATTTCTACTAAAAATACACACGATGATACAACGAAG [CACACA_site1755] | 6.85
66 | AATTTAATATAATGCACACATAAAAAAAAAAAATTC [CACACA_site1504] | 10.6
67 | TTATAAAGAAAAAATTGCTTTAAAAGAAAGATTACA [CACACA_negctrl_site960] | 5.87
68 | TACTTATTTGATTGGGTGCATATATATAGTATGTAT [GTGCAC_site9845] | 9.2
69 | ATAGGCACTTTTTGCACACGTATGAATAACAAAATA [CACACA_site5069] | 10.4

Row | Sequence | gcPBM binding intensity (ln)
70 | AGATATATAAATATTACACACTATATATCTATTTAT [CACACA_site6466] | 6.64
71 | CATACCCATAAACACACACACATATATACCTATATA [CACACA_site4745] | 6.87
72 | GTAAAGGCTATATATGTGCACATTTTTTTTTTTTTT [GTGCAC_site9925] | 10.9
73 | GTAGGCATTAAAAAATGTACAAAATATTATGAATTG [XGTACX_site1615] | 6.32
74 | ATAATAATATTATTTTGTACATATGTGCTTATTTAT [XGTACX_site5540] | 7.11
75 | AAGCCTTAAAAGGAAAGTACGTATATATATATATAT [XGTACX_site8559] | 9.48
76 | ATGCAAATAATATAAAGTACACAACATCGCCCAAAG [XGTACX_site1825] | 7
77 | TATGAAAATATATATTGTACAGAATCTATAAAAAAT [XGTACX_site8030] | 6.39
78 | AAAAAATTAACGAGTGCACACATATTTAGATAAAAT [CACACA_site8958] | 10.7
79 | AAAAAAAAAAAACACACACACACATACACATACATA [CACACA_site2858] | 6.83
80 | TAAATAGATGTTTTATGTACGTATAAATAAAAAAAA [XGTACX_site3412] | 6.29
81 | AACTATATCATTTATTTTATTTTTTAAATACATTTA [CACACA_negctrl_site183] | 6.19
82 | TATAAAAATATATATATATATATATATATATATATA [TGCATGCA_negctrl_site541] | 9.32
83 | TTCTTTATTATATGCACACGTACATATAATATATAT [CACACA_site2018] | 9.96
84 | TTCTTTTTCCAATTTGCACACCACAAAATTATATAT [CACACA_site2909] | 10.6
85 | TTTTATCTTTTTTTATTTTAATGTATTATTTTTATG [XGTACX_negctrl_site24] | 6.61
86 | AGTAATAGTTTGTGCACACTCAAGTATATCATAGAT [CACACA_site6082] | 11.1
87 | AAAATCTAATATAATGCACACATAAAAAAAAATCAA [CACACA_site9211] | 9.65
88 | TATTAAACTGGACACACACACACACCCATATATAAA [CACACA_site4579] | 6.93
89 | ATATATATATATAATGCACACATTATGAATTATGTA [CACACA_site3384] | 10.8
90 | CATATTTGTATATGCACACATAAATTTTTCCATTTC [CACACA_site3467] | 10.2
